In PubChem BioAssay AID588651 (The Scripps Research Institute Molecular Screening Center, 2011):
Active and inactive are the calls of the source. No stated cut-off is given here; in the data, active means inhibition above about 65%; inactive means the rest.

tested on: Antitargets; assay: Fam108b inhibition by ABPP, late-stage follow-up, biochemical, gel-based ABPP, recombinant soluble Fam108b, HTS hits, complex proteome (AID 588651); details: FP-rhodamine labeling in proteome;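 further: Fam108b spiked into mouse brain membrane proteome; tested at 20 µM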

| Structure (SMILES) | outcome |
| --- | --- |
| Cc1ccc2nc(CSc3nc(C)ccc3C#N)[nH]c2c1 | inactive |
| CCOC(=O)c1sc(NC(=O)Nc2ccc(Cl)cc2)cc1C | inactive |
| COc1ccc(/C=C2\SC(=S)N(CC(=O)OCC(=O)Nc3cc(Cl)cc(Cl)c3)C2=O)cc1 | inactive |
| Oc1ccc(C2Nc3cccc4cccc(c34)N2)c(O)c1 | inactive |
| Cc1cccc(N=Cc2nc(-c3ccccc3Br)oc2O)n1 | inactive |
| Oc1ccccc1C1Nc2cccc3cccc(c23)N1 | inactive |
| Cc1c(O)ccc(C=NNc2nc(-c3cccnc3)nc3ccccc23)c1O | active |
| CN(c1ccccc1)S(=O)(=O)c1ccc(NC(=O)c2ccc(-c3ccccc3)cc2)cc1 | inactive |
| CN(C)S(=O)(=O)c1cccc(NC(=O)COC(=O)c2cc(-c3cccc(Br)c3)nc3ccccc23)c1 | inactive |
| O=c1oc(-c2ccccc2F)nc2scc(-c3ccccc3)c12 | inactive |
| Oc1ccccc1-c1nc2c3ccccc3c3ccccc3c2[nH]1 | inactive |
| COc1cc(-c2nc(-c3ccc4c(c3)-c3ccccc3S4(=O)=O)c(-c3ccccc3)[nH]2)cc(OC)c1O | inactive |
| CCCCCCCCCCCCCCCC[n+]1ccc(C=NO)cc1 | inactive |
| CCN(CC)S(=O)(=O)c1cc(NC(=O)COC(=O)c2sc3ccccc3c2Cl)ccc1C | inactive |
| COc1ccc2ccccc2c1C(O)c1nccn1C (centres undefined) | inactive |
| Cc1ccc(-c2csc3nc(C(C)C)oc(=O)c23)c(C)c1 | inactive |
| Cc1ccc(C)c(-n2c3nc(=O)[nH]c(=O)c-3cc3cc([N+](=O)[O-])ccc32)c1 | inactive |

| Structure (SMILES) | outcome |
| --- | --- |
| CCc1ccc(S(=O)(=O)/N=C2\C=C(Nc3cccc(C(=O)O)c3)C(=O)c3ccccc32)cc1 | inactive |
| Cn1c(O)c(C=NNC(=O)c2cc3ccccc3cc2O)c2ccccc21 | inactive |
| CCc1ccc(S(=O)(=O)N=C2C=C(Sc3ncn[nH]3)C(=O)c3ccccc32)cc1 | inactive |
| Nc1cc2nsnc2cc1Br | inactive |
| Nc1c(S(=O)(=O)c2cccc(Cl)c2)c2nc3ccccc3nc2n1N=Cc1ccc(O)c(O)c1 | inactive |
| Oc1nc(Nc2cccc(Cl)c2)sc1/C=C1\C=Nc2ccccc21 | active |
| COc1ccc(/C=C/C(=O)OCC(=O)Nc2cccc(Oc3ccccc3)c2)c(OC)c1 | inactive |
| Oc1ccc(C=NNc2ccnc3cc(Cl)ccc23)cc1O | inactive |
| COc1ccc(-c2csc3nc(-c4ccccc4OC)oc(=O)c23)cc1 | inactive |
| O=C(CCCSc1ccccc1)Nc1nc(-c2ccco2)c(-c2ccco2)s1 | inactive |
| O=C(Nc1ccc(F)cc1)Nc1ccc(N2CCCC2)c(S(=O)(=O)Nc2ccccc2Cl)c1 | active |
| CCn1nc([N+](=O)[O-])c(C(C#N)c2nc3cc(C(F)(F)F)ccc3s2)c(Cl)c1=O (centres undefined) | inactive |
| Cc1ccc(S(=O)(=O)/N=C2\C=C(Nc3cccc(C(=O)O)c3)C(=O)c3ccccc32)cc1 | inactive |
| Clc1ccccc1C(c1ccccc1)(c1ccccc1)n1ccnc1 | inactive |
| Oc1cccc2cc3cccc(O)c3c(O)c12 | active |
| O=C(Nc1ccc(N2CCCC2)c(S(=O)(=O)Nc2cccc(C(F)(F)F)c2)c1)c1cccs1 | inactive |
| COc1cccc(-n2c(SCc3cc(=O)oc4cc(O)c(O)cc34)nc3ccccc3c2=O)c1 | inactive |
